In the library only some 5.2% were active in any assay of this set; here they are far more common.
Tau fibril FP = qHTS for Inhibitors of Tau Fibril Formation, Fluorescence Polarization | Microtubule-associated protein tau (Homo sapiens), P10636 | K18 P301L tau heparin fibrillization, Alexa594 FP, 6 h | Potency, µM (highest dose often 57.7 µM), actives largely listed as inhibitors | hit rate 0.39% among 280,000 | AID 1468, 2008; note: nearly all actives have a fitted effect of over 55% in size
Target sequence (P10636 561-689 P618L limits assumed): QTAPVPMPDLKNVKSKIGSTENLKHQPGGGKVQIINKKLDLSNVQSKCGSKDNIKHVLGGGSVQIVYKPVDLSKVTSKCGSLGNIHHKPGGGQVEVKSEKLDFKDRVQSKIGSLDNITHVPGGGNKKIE
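Steps: dispense K18 P301L tau (15 uM plus 0.24 uM Alexa 594 tracer, final) in pH 7 sodium acetate; add compound; add heparin (20 uM final); incubate 6 hr, 37 C; add ThT (30 uM final); after 1 hr ambient, read FP.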
FBPA coupling cs = qHTS Assay for Inhibitors of Fructose-1,6-bisphosphate Aldolase from Giardia Lamblia: Coupling assay counterscreen | coupling enzyme system counterscreen, AmpLite Red fluorescence | activity change, negative = inhibition, % at 58.2 µM, hits read low | hit rate 0.67% among 290,000 | AID 2472, 2010; in the data active = activity change below about -30%
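Final compound at 57.5 uM, incubated 10 min at RT with coupling enzyme reagent (glyceraldehyde-3-phosphate), then 20 min with substrate and AmpLite Red detection. Fluorescence read at 525/598 nm; tests interference with the coupling assay, not aldolase inhibition.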
Tau ThT inhib = qHTS for Inhibitors of Tau Fibril Formation, Thioflavin T Binding; hit rate 2.1% among 270,000; recombinant tau K18 P301L, heparin-induced fibrillization, ThT fluorescence; Potency, µM (titrated, usually from 57.4 µM), most hits filed as inhibitors; Microtubule-associated protein tau (Homo sapiens), P10636; note: nearly all actives have a fitted effect of over 55% in size
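Heparin-induced (20 uM) aggregation of recombinant human K18 P301L tau, 15 uM unlabeled with 0.24 uM labeled, pH 7 acetate buffer, 6 hr at 37 C with compound. Fibrils quantified by 30 uM ThT fluorescence after 1 hr ambient incubation.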
Tau fluor cs = Counterscreen qHTS for Inhibitors of Tau Fibril Formation, Fluorescence Polarization | tau K18 P301L Alexa594 fluorescence, heparin fibrillization | Potency, µM (doses to about 57.7 µM) | hit rate 0.93% among 280,000 | AID 1463, 2008; note: nearly all actives have a fitted effect of over 55% in size
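Human tau K18 P301L (15 uM unlabeled, 0.24 uM Alexa 594-labeled) in 100 mM sodium acetate pH 7 with 20 uM heparin, 6 hr at 37 C. ThT 30 uM added, 1 hr ambient; Alexa 594 FP and total fluorescence read at 555/632 nm.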
Sfp PPTase inh = qHTS Assay for Inhibitors of Bacillus subtilis Sfp phosphopantetheinyl transferase (PPTase); AID 1490, 2009; Potency, µM, usual class: inhibitors; Biochemical Sfp PPTase activity, qHTS; hit rate 3.5% among 310,000; 4'-phosphopantetheinyl transferase ffp (Bacillus subtilis), Q9F4F7;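 note: the enzyme is Sfp with the accession as filed and its product quenches rhodamine fluorescence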
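Compounds were incubated with enzyme (final 15 nM) for 15 min at room temperature before substrate addition started the reaction. Fluorescence at 525 nm excitation, 598 nm emission was recorded immediately and after 30 minutes.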
A number is an active result; [ ] = another dose, or the depositor's remark. Unless noted, calls come from the whole dose curve; as a rule, active = well fitted curve in the direction sought with a large enough effect; inconclusive = small, poorly fitted or top-dose-only effect, or another doubt; inactive = no such curve, though single readings can be large; an effect the other way counts as inactive or inconclusive.

What do the screens show for `C=C(C(C)=O)C(O)c1ccco1` (stereo not drawn)?
Tau fibril FP: inconclusive; FBPA coupling cs: inactive; Tau ThT inhib: 28µM; Tau fluor cs: inactive; Sfp PPTase inh: inconclusive

What do the screens show for `CCOc1cc(C(=O)NCc2ccc3c(c2)CCN3C(=O)CC)cc(OCC)c1OCC`?
Tau fibril FP: inactive; Tau ThT inhib: inactive; Tau fluor cs: inactive

What do the screens show for `Cc1ccc(NC(=S)N(CCCN2CCOCC2)Cc2ccccn2)cc1Cl`?
Tau fibril FP: inactive; FBPA coupling cs: inactive; Tau ThT inhib: inactive; Tau fluor cs: inactive; Sfp PPTase inh: 32µM

Results for CCOC(=O)/C(=N/Nc1ccc(OC)cc1)N1CCCc2ccccc21 ?
Tau fibril FP: inactive; FBPA coupling cs: -42.1; Tau ThT inhib: inactive; Tau fluor cs: inconclusive; Sfp PPTase inh: inactive

What do the screens show for `COc1ccc2[nH]cc(CCNc3cc(-c4c(C)noc4C)ncn3)c2c1`?
FBPA coupling cs: inactive; Sfp PPTase inh: inactive

What do the screens show for `COc1ccc(-c2cn3c(n2)sc2cc(C(=O)Nc4ccc(C)c(C)c4)ccc23)cc1`?
Tau fibril FP: inactive; Tau ThT inhib: inactive; Tau fluor cs: inactive

Results for CC(C)(C)c1ccccc1OCCCCCn1ccnc1 ?
Tau fibril FP: inactive; FBPA coupling cs: inactive; Tau ThT inhib: inactive; Tau fluor cs: inactive; Sfp PPTase inh: 56µM

Results for COc1ccc(C2/C(=C(\O)c3ccc4c(c3)OCCO4)C(=O)C(=O)N2c2nc(C)c(C(C)=O)s2)cc1 (stereo not drawn) ?
FBPA coupling cs: inactive; Sfp PPTase inh: 45µM

Results for Cc1ccc2sc(C)[n+](CCO)c2c1 ?
Tau fibril FP: inactive; FBPA coupling cs: inactive; Tau ThT inhib: inconclusive; Tau fluor cs: inactive; Sfp PPTase inh: 45µM

What do the screens show for `Cc1cn(C)c(CC(=O)NCc2cccc(Cl)c2)c1C(=O)O`?
Tau fibril FP: inactive; Tau ThT inhib: inactive; Tau fluor cs: inactive

What do the screens show for `CCOc1ccc(NS(=O)(=O)c2ccc3nc(-c4ccccc4)[nH]c3c2)cc1`?
Tau fibril FP: 20µM; Tau ThT inhib: inactive; Tau fluor cs: inconclusive

What do the screens show for `CC1CCC(C(=O)NC(C(=O)OCC(=O)c2ccc(Br)cc2)C(C)C)CC1` (stereo not drawn)?
Tau fibril FP: inactive; Tau ThT inhib: inactive; Tau fluor cs: inactive

Results for CCOC(=O)CSC1=NC(=O)/C(=C\c2ccc(OC(C)=O)cc2)S1 ?
Tau fibril FP: inactive; FBPA coupling cs: inactive; Tau ThT inhib: inconclusive; Tau fluor cs: inactive; Sfp PPTase inh: inconclusive

How did CC(=O)C1=C(C)NC(SCC(=O)c2ccccc2)=C(C#N)C1c1ccco1 (stereo not drawn) do in these assays?
Tau fibril FP: inactive; FBPA coupling cs: inactive; Tau ThT inhib: 22µM; Tau fluor cs: inconclusive; Sfp PPTase inh: 56µM

What do the screens show for `COc1ccccc1N1CCN(C2=Nc3cccc4cccc2c34)CC1`?
Tau fibril FP: inactive; FBPA coupling cs: inactive; Tau ThT inhib: inconclusive; Tau fluor cs: inactive; Sfp PPTase inh: inactive

What do the screens show for `Cc1ccc(C)n1-c1cccc(C(=O)O)c1`?
Tau fibril FP: inconclusive; FBPA coupling cs: inactive; Tau ThT inhib: inconclusive; Tau fluor cs: inactive; Sfp PPTase inh: inactive

Results for COc1ccc(-c2nc(SCC(=O)Nc3ccc4c(c3)OCCO4)c(-c3ccc(C)cc3)[nH]2)cc1OC ?
Tau fibril FP: inactive; Tau ThT inhib: inconclusive; Tau fluor cs: 7.94µM[quencher]

Results for CSCC[C@H](NC(=O)[C@H](CC(C)C)NC(=O)CNC(=O)[C@@H]1CCCN1C(=O)[C@H](Cc1ccccc1)NC(=O)[C@H](Cc1ccccc1)NC(=O)[C@H](CC(=O)O)NC(=O)[C@H](Cc1cnc[nH]1)NC(=O)[C@H](CCSC)NC(=O)[C@@H](N)CC(=O)O)C(N)=O ?
FBPA coupling cs: inactive; Sfp PPTase inh: inactive

Results for COc1ccc(CCNc2nc(-c3ccc(F)cc3)c(CC(=O)O)s2)cc1OC ?
FBPA coupling cs: inactive; Sfp PPTase inh: 35.5µM

How did CSc1nc(=NC(C)=O)ss1 do in these assays?
Tau fibril FP: inconclusive; FBPA coupling cs: inactive; Tau ThT inhib: 25.1µM; Tau fluor cs: inactive; Sfp PPTase inh: 4.47µM

Results for NS(=O)(=O)c1ccc2c(c1)C1C=CCC1C(C1CC=CCC1)N2 (stereo not drawn) ?
Tau fibril FP: inconclusive; FBPA coupling cs: inactive; Tau ThT inhib: 35µM; Tau fluor cs: 28µM[quencher]; Sfp PPTase inh: 20µM

How did COc1ccccc1NC(=O)N(Cc1ccco1)C1CCN(C(C)=O)CC1 do in these assays?
Tau fibril FP: inactive; Tau ThT inhib: inactive; Tau fluor cs: inactive

Results for CC(=O)Nc1ccc(-c2csc(Nc3ccc(S(N)(=O)=O)cc3)n2)cc1 ?
Tau fibril FP: inactive; FBPA coupling cs: inactive; Tau ThT inhib: inconclusive; Tau fluor cs: inactive; Sfp PPTase inh: inactive

Results for O=C1NCCCC2c3c(cc(Br)c(O)c3Br)OC12N1CCOCC1 (stereo not drawn) ?
Tau fibril FP: inconclusive; FBPA coupling cs: inactive; Tau ThT inhib: inconclusive; Tau fluor cs: inactive; Sfp PPTase inh: inconclusive

What do the screens show for `Cc1cccc(N=Nc2c(C)c(C#N)c(O)[nH]c2=O)c1`?
Tau fibril FP: inactive; FBPA coupling cs: inactive; Tau ThT inhib: 1.1µM; Tau fluor cs: inactive; Sfp PPTase inh: inactive

How did CCOCCCN1C(=O)CN(C2CCCCCC2)C(=O)C1c1ccc(OC(C)C)c(OC)c1 (stereo not drawn) do in these assays?
Tau fibril FP: inactive; Tau ThT inhib: inactive; Tau fluor cs: inactive

How did CC/C(=C/c1sc2ccccc2[n+]1CC)SC do in these assays?
Tau fibril FP: inactive; FBPA coupling cs: inactive; Tau ThT inhib: inactive; Tau fluor cs: inactive; Sfp PPTase inh: inactive

From PubChem
